Source: PubChem BioAssay (NCI)
About 83,000 compounds went through this panel and 20% of them were active in at least one assay; those are over-represented in the sample as a whole.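 For each line, cells grew in 96-well plates with the test compound present at a single concentration for 48 hours.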 Values without a mark were called inactive. Calls of active or inactive are those of the source. The calls were made as follows: active = growth percent below 10; inactive = the rest.

What was measured:
Experiment in all cases: NCI-60 one-dose screen, 48 h (100 = growth as untreated, 0 = no growth, -100 = all killed)
Settings in all cases: 10 µM unless noted
[1] = system: SK-MEL-2 melanoma
[2] = system: EKVX NSCLC
[3] = system: SN12C renal
[4] = system: UO-31 renal
[5] = system: TK-10 renal
[6] = system: ACHN renal
[7] = system: CAKI-1 renal
[8] = system: A498 renal
[9] = system: CCRF-CEM leukemia
[10] = system: MOLT-4 leukemia
[11] = system: SR leukemia
[12] = system: RPMI-8226 leukemia
[13] = system: OVCAR-8 ovarian
[14] = system: OVCAR-5 ovarian
[15] = system: OVCAR-4 ovarian
[16] = system: SK-OV-3 ovarian
[17] = system: IGROV1 ovarian
[18] = system: OVCAR-3 ovarian
[19] = system: HS 578T breast
[20] = system: NCI/ADR-RES ovarian

COc1ccc(S(=O)(=O)N2CCCCCC2)cc1NC(=O)c1[nH]c(C)c2c1CCCCC2=O
growth [1]: 43.4% | growth [2]: 38.4% | growth [3]: 36.9% | growth [4]: 12.1% | growth [5]: 15.3% | growth [6]: 25.2% | growth [7]: 12.7% | growth [8]: -25.6% (active) | growth [9]: 33.7% | growth [10]: 30.6% | growth [11]: 35.6% | growth [12]: 10.7% | growth [13]: 28.5% | growth [14]: 50.5% | growth [15]: 37.3% | growth [16]: 14.1% | growth [17]: 24.2% | growth [18]: 30.4% | growth [19]: 17.5% | growth [20]: 29.2%

O=C1c2cc3c(cc2-c2c1c1cc(F)c(F)cc1c(=O)n2CCCn1ccnc1)OCO3
growth [1]: -11.2% (active) | growth [2]: 30.9% | growth [3]: -1.14% (active) | growth [4]: -23.7% (active) | growth [5]: 29.8% | growth [6]: -55.7% (active) | growth [7]: 3.03% (active) | growth [8]: -74.1% (active) | growth [9]: 7.04% (active) | growth [10]: -14.3% (active) | growth [11]: -2.4% (active) | growth [12]: -10.1% (active) | growth [13]: 12.1% | growth [14]: 2.22% (active) | growth [15]: 20.9% | growth [16]: 6.12% (active) | growth [17]: 21.2% | growth [18]: -7.17% (active) | growth [19]: 52.5% | growth [20]: 6.95% (active)

O=C(Nc1ccc(Cl)cc1)c1cc2cc(F)ccc2cc1O
growth [1]: 6.39% (active) | growth [2]: 17% | growth [3]: 7.85% (active) | growth [4]: 12.6% | growth [5]: 17.7% | growth [6]: 3.91% (active) | growth [7]: 12% | growth [8]: -43.4% (active) | growth [9]: 15.6% | growth [10]: 7.89% (active) | growth [11]: 4.79% (active) | growth [12]: -8.91% (active) | growth [13]: 8.21% (active) | growth [14]: 29.9% | growth [15]: 26.4% | growth [16]: -18.7% (active) | growth [17]: 42.5% | growth [18]: 23% | growth [19]: 18.6% | growth [20]: 4.6% (active)

CN(C)CCN1C(=O)c2cccc3c(N)ccc(c23)C1=O
growth [1]: 19.6% | growth [2]: 30.5% | growth [3]: 33.6% | growth [4]: 26.8% | growth [5]: 58.9% | growth [6]: 12.8% | growth [7]: -7.49% (active) | growth [8]: 65.6% | growth [9]: 10.5% | growth [10]: 1.9% (active) | growth [11]: -19.2% (active) | growth [12]: 4.13% (active) | growth [13]: 18.1% | growth [14]: 36.5% | growth [15]: 41.6% | growth [16]: 32.2% | growth [17]: 27.6% | growth [18]: 21.8% | growth [19]: 56.8% | growth [20]: 40%

C(=N/Nc1ncc(-c2cc3cc(-c4ccccc4)ccc3o2)s1)/c1cccs1
growth [1]: 99.7% | growth [2]: 94.9% | growth [3]: 87.6% | growth [4]: 84.8% | growth [5]: 97.5% | growth [6]: 97.9% | growth [7]: 103% | growth [8]: 32.5% | growth [9]: 97.5% | growth [10]: 96.5% | growth [11]: 79% | growth [12]: 70.4% | growth [13]: 99.5% | growth [14]: 93.9% | growth [15]: 89.6% | growth [16]: 113% | growth [17]: 102% | growth [18]: 97.1% | growth [19]: 107% | growth [20]: 101%

CNc1ccc(-c2cc(=O)oc3ccc(Cl)cc23)cc1
growth [1]: 33.7% | growth [2]: 40.1% | growth [3]: 29.9% | growth [4]: 47.7% | growth [5]: 50% | growth [6]: 37% | growth [7]: 34.4% | growth [8]: -3.47% (active) | growth [9]: 14.4% | growth [10]: 11.3% | growth [11]: 9.27% (active) | growth [12]: 18.7% | growth [13]: 16.6% | growth [14]: 55.6% | growth [15]: 62.6% | growth [16]: 9.16% (active) | growth [17]: 50.1% | growth [18]: 9.85% (active) | growth [19]: 16% | growth [20]: 12.4%

O=c1c2c3c(sc2nc(N/N=C/c2cn(-c4ccccc4)nc2-c2ccc(Cl)cc2)n1Cc1ccccc1)CCCC3
growth [1]: 103% | growth [2]: 106% | growth [3]: 127% | growth [4]: 95.9% | growth [5]: 129% | growth [6]: 117% | growth [7]: 98.9% | growth [8]: 112% | growth [9]: 109% | growth [10]: 22% | growth [11]: 59.3% | growth [12]: 119% | growth [13]: 98.2% | growth [14]: 121% | growth [15]: 109% | growth [16]: 102% | growth [17]: 92.4% | growth [18]: 106% | growth [19]: 94.2% | growth [20]: 108%

O=C1OCC2=C1C(c1ccncc1)c1cc3c(cc1N2CCO)OCO3 (stereo not given)
growth [1]: 107% | growth [2]: 101% | growth [3]: 100% | growth [4]: 94.7% | growth [5]: 101% | growth [6]: 105% | growth [7]: 99.3% | growth [8]: 90% | growth [9]: 94% | growth [10]: 107% | growth [11]: 122% | growth [12]: 103% | growth [13]: 98.8% | growth [14]: 100% | growth [15]: 100% | growth [16]: 87.3% | growth [17]: 101% | growth [18]: 105% | growth [19]: 87% | growth [20]: 104%

O=C1NC(=Nc2ccc(O)cc2)S/C1=C\c1cccc(Cl)c1
growth [1]: 109% | growth [2]: 84.2% | growth [3]: 82% | growth [4]: 42.5% | growth [5]: 97.3% | growth [6]: 84.5% | growth [7]: 70% | growth [8]: 50.1% | growth [9]: 27.1% | growth [10]: 45.4% | growth [11]: 23.1% | growth [12]: 2.99% (active) | growth [13]: 84.3% | growth [14]: 110% | growth [15]: 90.3% | growth [16]: 77.1% | growth [17]: 65.7% | growth [18]: 30.1% | growth [19]: 63.1% | growth [20]: 83.8%

COc1ccc2[nH]cc(-c3noc(C(=O)c4cn(C)c5ccc(F)cc45)n3)c2c1
growth [1]: 94.7% | growth [2]: 76.9% | growth [3]: 93% | growth [4]: 67.9% | growth [5]: 113% | growth [6]: 88.4% | growth [7]: 81.5% | growth [8]: 95.8% | growth [9]: 99.2% | growth [10]: 95.4% | growth [11]: 89.7% | growth [12]: 104% | growth [13]: 93.6% | growth [14]: 99.9% | growth [15]: 95.2% | growth [16]: 87.3% | growth [17]: 60.1% | growth [18]: 97.5% | growth [19]: 90.9% | growth [20]: 96%

Oc1cccc(-c2nc(N3CCOCC3)c3c4c(sc3n2)CCCC4)c1
growth [1]: 71.3% | growth [2]: 34.4% | growth [3]: 38.8% | growth [4]: 13.1% | growth [5]: 70.6% | growth [6]: 38.3% | growth [7]: 69.8% | growth [8]: 114% | growth [9]: 60.5% | growth [10]: 24% | growth [11]: 70.3% | growth [12]: 61% | growth [13]: 51.9% | growth [14]: 82.7% | growth [15]: 45.9% | growth [16]: 30.6% | growth [17]: 3.92% (active) | growth [18]: 56.9% | growth [19]: 10.2% | growth [20]: 52.1%

Cc1[nH]c(-c2cc(N)ccc2Cl)c2c1C(=O)CCCC2
growth [1]: 31% | growth [2]: 36.5% | growth [3]: 35% | growth [4]: 10.1% | growth [5]: 1.81% (active) | growth [6]: 19.8% | growth [7]: 2.45% (active) | growth [8]: 27% | growth [9]: 52.3% | growth [10]: 52.7% | growth [11]: 44.8% | growth [12]: 12.7% | growth [13]: 22.2% | growth [14]: 49.3% | growth [15]: 36.4% | growth [16]: 11.7% | growth [17]: 20.6% | growth [18]: 30.4% | growth [19]: 7.36% (active) | growth [20]: 33%

O=C(COc1cccc(/C=C2\COc3ccccc3C2=O)c1)Nc1nccs1
growth [1]: 65% | growth [2]: 72.2% | growth [3]: 78.4% | growth [4]: 67.3% | growth [5]: 64.2% | growth [6]: 88.2% | growth [7]: 83.5% | growth [8]: 102% | growth [9]: -58.5% (active) | growth [10]: -48.4% (active) | growth [11]: -73.8% (active) | growth [12]: -67% (active) | growth [13]: 20.3% | growth [14]: 81.8% | growth [15]: 97.2% | growth [16]: 99.8% | growth [17]: 5.16% (active) | growth [18]: 73.8% | growth [19]: -6.5% (active) | growth [20]: 45.6%

CCCCCCN(CCCCCC)CCC(O)c1ccc2ccccc2c1 (stereo not given)
growth [1]: 86.1% | growth [2]: 71% | growth [3]: 58.6% | growth [4]: 38.4% | growth [5]: 72% | growth [6]: 68.7% | growth [7]: 53% | growth [8]: 48.3% | growth [9]: 41.8% | growth [10]: 45.7% | growth [11]: 0.428% (active) | growth [12]: 7.65% (active) | growth [13]: 73.4% | growth [14]: 69.5% | growth [15]: 45.7% | growth [16]: 83.5% | growth [17]: 59.6% | growth [18]: 69.7% | growth [19]: 69.1% | growth [20]: 58%

COc1ccc2c(c1)c(-c1nonc1-c1cn(C)c3ccccc13)cn2C
growth [1]: 41.4% | growth [2]: 51.7% | growth [3]: 47.8% | growth [4]: 35.1% | growth [5]: 59.2% | growth [6]: 48.6% | growth [7]: 30.1% | growth [8]: 3.63% (active) | growth [9]: 25.7% | growth [10]: 30.2% | growth [11]: 30.1% | growth [12]: 21.2% | growth [13]: 35.6% | growth [14]: 52% | growth [15]: 45.5% | growth [16]: 44.6% | growth [17]: 42.5% | growth [18]: 3.08% (active) | growth [19]: 16.7% | growth [20]: 17.1%
